# Data taken from publication PMC5540273 (PLoS ONE, 2017).
# Key:
# Conditions in all cases: concentration: 1 μM,replicates: in singlicate; n = 1
# PIK3C2G = tested on: PIK3C2G
# PIK3CA = tested on: PIK3CA
# PIK3CB = tested on: PIK3CB
# PIK3CD = tested on: PIK3CD
# PIK3CG = tested on: PIK3CG
# PIK4CB = tested on: T1, PIK4CB
# T1 construct: gene PI4KB
# PIKFYVE = tested on: PIKFYVE
# PIM1 = tested on: PIM1
# PIM2 = tested on: PIM2
# PIM3 = tested on: PIM3
# 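Also: KINOMEscan kinase panel screen.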
Structure (SMILES),%Inh (PIK3C2G) [%],%Inh (PIK3CA) [%],%Inh (PIK3CB) [%],%Inh (PIK3CD) [%],%Inh (PIK3CG) [%],%Inh (PIK4CB) [%],%Inh (PIKFYVE) [%],%Inh (PIM1) [%],%Inh (PIM2) [%],%Inh (PIM3) [%]
C[C@@H]1CNc2c(sc3ccc4nc(-c5ccc(O)cc5)ccc4c23)C(=O)N1,28,5,34,39,11,0,18,37,93.7,72
FC(F)(F)c1cc(Br)cc(Nc2nccc(-c3cnn4ncccc34)n2)c1 [GW810578],25,3,16,51,10,30,10,25,0,23
CN(c1cccc(CNc2nc(Nc3ccc4c(c3)CC(=O)N4)ncc2C(F)(F)F)c1)S(C)(=O)=O,0,0,0,0,0,0,31,12,0,3
Cn1ccc2ncnc(Oc3ccc(NC(=O)Nc4cccc(C(F)(F)F)c4)c(F)c3)c21,0,0,0,0,0,0,13,19,0,8
CS(=O)(=O)Nc1ccc(-c2ccnc3[nH]ccc23)cc1 [GSK993273],3,0,0,8,7,10,0,28,0,12
Cc1nnc(-c2ccc3occ(-c4ccc(S(C)=O)cc4)c3n2)o1 (stereo not shown),0,0,8,0,0,0,0,0,3,4
Cc1ccc(C(=O)Nc2ccc(Oc3ccc4nc(NC(=O)C5CC5)cn4c3)c(F)c2)c(=O)n1-c1ccccc1,0,0,0,0,0,0,14,1,0,0
